High-throughput results as filed in PubChem BioAssay.
Rows were chosen to be rich in hits. Some 2.8% of all compounds tested hit in one or more screens of this group.
Pol iota inh = blocks human DNA polymerase iota activity. Q9UNA4. Pol iota fluorescent replication assay, 10 min. Potency, µM (series often up to 115 µM), for inactives: at the top dose activity, negative = inhibition, most hits filed as inhibitors. actives 1% (n = 390,000). AID 588590; also: potency is read from the fitted curve at half-maximal effect
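Pol iota at 10 nM preincubated 15 min with compounds at room temperature; reaction started with fluorescent substrate, 50 nM final. Fluorescence read kinetically at 0 and 10 min; buffer-only wells as negative control.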
POLK inh = inhibitors of human DNA polymerase kappa | Q9UBT6 | purified Pol kappa, fluorescent DNA synthesis assay, 10 min | Potency, µM (doses to about 107 µM), inactives show top-dose activity, negative = inhibition, most hits filed as inhibitors | actives 0.53% (n = 400,000); also: potency is read from the fitted curve at half-maximal effect; % is scaled to controls: 0 for no effect and ±100 for the full control effect
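Kinetic fluorescence readout at 0 and 10 min followed reaction start with substrate at 50 nM final. Beforehand, enzyme (10 nM Pol kappa) stood 15 min with compound at room temperature; buffer-only wells were negative controls.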
POLH inh = blocks human DNA polymerase eta activity. Q9Y253. recombinant Pol eta, fluorescent DNA replication assay. Potency, µM (titrated, usually from 114 µM), for the others: at the top dose activity change, negative = inhibition, usual class: inhibitors. actives 1.2% (n = 390,000). AID 588591; also: potency is read from the fitted curve at half-maximal effect; % is scaled to controls: 0 for no effect and ±100 for the full control effect
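Pol eta at 10 nM preincubated with compounds 15 min at room temperature; reaction started with fluorescent substrate (50 nM final) and read kinetically at 0 and 10 min.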
WRN inhibitor = WRN helicase (human) inhibition. WRN helicase unwinding, fluorescent forked duplex, kinetic. Potency, µM (doses to about 114 µM), for the others: top-dose activity change, negative = inhibition, usual class: inhibitors. actives 0.46% (n = 360,000). AID 651768; also: potency is read from the fitted curve at half-maximal effect; % is scaled to controls: 0 for no effect and ±100 for the full control effect; nearly all actives have a fitted effect of over 55% in size
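WRN at 20 nM final preincubated with compound 15 min at room temperature; reaction started with 100 nM fluorophore/quencher forked duplex oligonucleotide and 2 mM ATP final. Unwinding followed kinetically by red fluorescence (ex 525, em 598 nm).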
Pol beta inh = inhibitors of human DNA polymerase beta; P06746; Pol beta primer extension/strand displacement, fluorescence kinetic; Potency, µM (series often up to 114 µM), for the others: at the top dose activity change, negative = inhibition, hits mostly inhibitors; actives 1.3% (n = 340,000); AID 485314; also: potency is read from the fitted curve at half-maximal effect; % is scaled to controls: 0 for no effect and ±100 for the full control effect
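Homogeneous kinetic assay of primer extension and strand displacement by 10 nM Pol beta, preincubated 15 min at room temperature with compound before 50 nM substrate (final) was added. Read at 0 and 10 min; four-parameter Hill fit.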
PI5P4Ka inh = inhibitors of human PI5P4K alpha. P48426. PI5P4Kalpha enzyme, ADP-Glo luminescence, 60 min; active compounds read low. max response, %. actives 1.2% (n = 330,000); active = max response of -50% or lower; inconclusive = between -30% and -50%; inactive = -30% or higher; also: value at the top dose of about 77 µM; % is scaled to controls: 0 for no effect and ±100 for the full control effect
Target sequence (P48426 whole entry, looked up): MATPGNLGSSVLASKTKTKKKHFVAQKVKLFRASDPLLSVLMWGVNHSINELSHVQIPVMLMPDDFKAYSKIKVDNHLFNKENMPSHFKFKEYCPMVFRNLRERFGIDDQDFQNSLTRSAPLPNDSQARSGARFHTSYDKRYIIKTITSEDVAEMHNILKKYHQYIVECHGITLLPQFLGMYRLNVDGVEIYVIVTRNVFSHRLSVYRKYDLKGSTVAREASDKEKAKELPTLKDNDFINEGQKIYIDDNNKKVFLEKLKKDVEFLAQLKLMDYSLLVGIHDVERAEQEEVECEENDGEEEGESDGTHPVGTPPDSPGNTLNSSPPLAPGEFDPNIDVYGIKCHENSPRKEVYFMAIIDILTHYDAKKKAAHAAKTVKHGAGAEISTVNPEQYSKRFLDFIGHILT
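Reactions run in 0.038 M HEPES pH 7.4, 0.28 mM EGTA, 0.1% CHAPS and 5% DMSO, with PI5P4Kalpha, substrate, compound and 5 microM ATP final, one hour at room temperature. Readout is ADP-Glo luminescence.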
* = called active by the depositor; i = inactive; ? = inconclusive; nt = no result shown; ! = not active in a repeat; [ ] = dose if it differs, or a comment. Unless noted, calls follow the shape of the dose curve; as a rule, active = well fitted curve in the direction sought with a large enough effect; inconclusive = small, poorly fitted or top-dose-only effect, or another doubt; inactive = no such curve, though single readings can be large; an effect the other way counts as inactive or inconclusive.

SMILES | Pol iota inh | POLK inh | POLH inh | WRN inhibitor | Pol beta inh | PI5P4Ka inh
CC(C)C(C)N(Cc1cccc(C(=O)O)c1)C(=O)c1ccc2ccccc2n1 (stereo not drawn) | 22.4µM* | -15.9% | -12.4% | 8.0% | nt | 2.8
COc1ccc2ccccc2c1/C=N/Nc1ccc(Cl)c(C(=O)O)c1 | ? | ? | 44.7µM* | -29.7% | 4.3% | -28.1
O=S(=O)(Cc1noc(-c2ccc(Cl)cc2)n1)Cc1ccco1 | 50.1µM* | ? | -1.9% | -19.2% | 14.1µM* | -19.1
COc1cccc2c1Oc1ncccc1N(C(=O)CCC(=O)NCc1cccc(C)c1)C2 | 39.8µM* | -45.0% | -7.1% | -5.9%[11.6 µM] | 27.2% | -2.2
O=c1c2ccccc2sn1-c1ccc(Cl)cc1Cl | nt | nt | -24.5% | -3.3% | nt | -105.4*
CN(C)c1ccc(-c2ccnc3c2CC(C)(C(=O)Nc2ccc(Cl)c(C(F)(F)F)c2)O3)cc1 (stereo not drawn) | nt | nt | nt | -13.5% | nt | -10.4
CCc1cccc(C)c1NC(=O)c1cnn(-c2ccc(F)cc2)c1-n1cccc1 | 9.2% | 8.7% | -7.8% | nt | 68.7% | nt
CN(C)S(=O)(=O)N1CCC(Oc2cccc(C(=O)N3CCCCCC3)c2)CC1 | 8.8% | -6.1% | -10.4% | -18.5% | -8.1% | -0.6
COc1ccc(C(=O)OCC(=O)Nc2sccc2C(N)=O)cc1OC | -9.1% | 3.8% | -15.4% | -8.0% | 19.8% | -7.2
CCC(=O)Oc1ccc(C/C(=N\O)c2ccc(O)cc2O)o1 | 20µM* | 28.2µM* | 79.4µM* | -16.2%[57.1 µM] | ? | nt
CN(C)c1ccc(/C=C2\C=Nc3ccccc32)cc1 | 16.8% | 2.9% | nt | nt | nt | nt
CCC(=O)Nc1ccc(NC(=S)NC(=O)/C=C/c2ccco2)cc1 | ? | -24.1% | ? | -10.9% | -27.4% | -18.6
Cc1ccccc1NC(=S)NC(=O)/C=C/c1ccco1 | ? | ? | 17.8µM* | 79.4µM* | 31.6µM* | -58.3*
CC(C)=C1C(=O)NN(c2ccc(F)c(Cl)c2)C1=O | ? | 25.1µM* | -7.5% | ? | ? | nt
CCOC(=O)c1nn(C)c2[nH]c(=O)n(C)c(=O)c12 | 12.2% | -1.5% | -15.4% | -8.2% | nt | -21.8
Cc1cccc(Cn2c(CN3CCCC(C)C3)nc3c2c(=O)n(C)c(=O)n3C)c1 (stereo not drawn) | -4.8% | 3.0% | -22.3% | nt | 17.3% | nt
O=C(CSc1nnc2ccccn12)NC(=O)c1ccccc1Cl | 28.2µM* | ? | 39.8µM* | -20.4% | nt | ?
O=C(CCC(=O)N1CCN(c2ccccn2)CC1)c1cccs1 | 4.2% | -6.8% | -18.8% | -22.7% | nt | -0.5
CC1(C)Cc2c(sc(NC(=O)COc3cccc4ccccc34)c2C#N)C(C)(C)N1 | ? | -15.2% | ? | -28.8% | 22.4µM* | -3.1
Cc1cc(C)cc(NC(=O)CCc2nc3sc4c(c3c(=O)[nH]2)CCCC4)c1 | 44.7µM* | ? | 20µM* | -14.8% | nt | ?
COc1ccc(OCC(=O)NCC(c2ccc(OC)cc2)N2CCCCC2)cc1 (stereo not drawn) | 16.7% | -2.3% | -3.1% | -1.0% | 89.1µM*! | 4.0
O=C(C[N+]12CN3CN(CN(C3)C1)C2)c1ccc(O)c(O)c1 | 10µM* | 3.16µM* | nt | nt | nt | nt
O=C(c1cc2ccccc2o1)N(Cc1ccco1)Cc1cccs1 | 2.0% | -23.4% | ? | -10.7% | nt | -11.2
O=C(c1ccc([N+](=O)[O-])cc1)N1CCN(C(=O)c2ccco2)CC1 | 16.7% | -1.7% | -9.9% | 4.7% | -8.2% | 2.2
O=C(NCCCc1nc2ccccc2n1CCCCOc1ccccc1)C1CCCCC1 | 34.9% | 4.7% | nt | nt | nt | nt
SMILES | Pol iota inh | POLK inh | POLH inh | WRN inhibitor | Pol beta inh | PI5P4Ka inh
Cc1ccc(NC(=O)CN(C)C(=O)c2cccc(S(=O)(=O)NCc3ccccc3)c2)cc1 | -5.2% | -14.1% | -8.2% | -9.5% | nt | -2.5
CC(=O)c1ccc(NC(=O)c2cc(C)nc3c2c(C)nn3-c2ccc(C)cc2)cc1 | 15.0% | -6.5% | -7.4% | nt | -14.2% | nt
COc1ccc(NC(=O)Cn2nc(C)c3c(C)n(-c4ccccc4)nc3c2=O)cc1OC | ? | -5.9% | ? | nt | 50.1µM* | nt
CCOc1ccc(S(=O)(=O)Nc2ccc(C(=O)N/N=C/c3c(C)nn(-c4ccccc4)c3N3CCCC3)cc2)cc1 | 11.1% | -11.5% | -1.7% | 0.1% | 29.8% | -73.9*
Fc1ccccc1Nc1n[nH]c(=S)s1 | 15.2% | -8.5% | 8.4% | -15.9% | 26.9% | -74.0*
COc1ccc(CC(=O)N2CCCc3ccccc32)cc1OC | 89.1µM* | -13.3% | -5.3% | 4.8% | -16.9% | 1.2
O=C(CSC(=S)N1CCCC1)N/N=C/c1c(O)[nH]c(=S)[nH]c1=O | 34.4% | -0.1% | -8.4% | 0.1% | nt | -51.1*
O=C1CCC(C(=O)Nc2ccccc2)N1 (stereo not drawn) | -11.2% | -3.9% | -15.1% | 2.9% | -8.9% | 3.6
CCS(=O)(=O)N1CCc2cc(C(=O)Nc3ccc(OC)cc3OC)ccc21 | 14.0% | -8.0% | -12.2% | nt | 2.5% | nt
Cc1cccc(C(=O)Nc2ccc(C(=O)N/N=C/c3ccco3)cc2)c1 | -119.1% | ? | ? | 2.6%[11.6 µM] | nt | -51.2*
CCN(CCCNC(=O)c1cc2cc3ccc(OC)cc3nc2s1)c1ccccc1 | 79.4µM* | 79.4µM* | ? | nt | 11.2µM* | nt
N#CC1=C(N)NC(=S)C(C(N)=O)C1c1ccc([N+](=O)[O-])cc1 (stereo not drawn) | ? | -3.5% | -3.3% | ? | 0.1% | -56.4*
COc1ccccc1NCC(=O)c1ccc(C)c(C)c1 | -3.0% | -10.6% | -11.7% | 6.8% | -0.5% | 0.1
